# High-throughput results as filed in PubChem BioAssay.
# hgDAF-12 ag = agonists of H. glycines DAF-12 nuclear receptor. HEK293 GAL4-hgDAF12 UAS-luciferase reporter, agonist luminescence; normalized to butyrate control. activation, % at 6.8 µM. hit rate 1.8% among 370,000. AID 687014;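 active = activation above a cutoff set at the mean of all screened compounds plus 3 SD, cut at about 10% in these data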;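 also: 0% = DMSO wells and 100% = sodium butyrate wells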
# DAX1 inh-1 = inhibits human nuclear receptor DAX1; HEK293 Gal4-DAX1 luciferase reporter, luminescence; inhibition, % at 6.75 µM; hit rate 0.99% among 340,000; AID 504766;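 active = inhibition above the mean over all tested compounds plus 3 SD, cut at about 4.2% in these data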;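 also: 0% = DAX1-transfected cells with DMSO and 100% = empty-vector control cells with DMSO; inhibition shows as a rise in luminescence from relieved DAX1 repression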
# Target sequence (P51843 207-470 limits assumed): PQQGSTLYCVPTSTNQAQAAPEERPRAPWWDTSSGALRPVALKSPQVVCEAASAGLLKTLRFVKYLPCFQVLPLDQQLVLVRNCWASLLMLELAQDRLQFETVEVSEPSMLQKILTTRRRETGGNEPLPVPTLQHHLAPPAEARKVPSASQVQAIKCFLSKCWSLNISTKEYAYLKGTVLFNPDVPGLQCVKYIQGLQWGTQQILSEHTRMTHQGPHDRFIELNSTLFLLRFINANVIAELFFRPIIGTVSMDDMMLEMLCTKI
# hcDAF-12 act = H. contortus DAF-12 activation, primary screen; HEK293 hcDAF-12 lit1-tk-luc reporter, luminescence; 0% DMSO, 100% Δ7-dafachronic acid; hit rate 1.4% among 370,000; activation, % at 6.8 µM;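 active = activation above the mean of all tested compounds plus 3 SD, cut at about 5.5% in these data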;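 also: 100% = response to 3 µM Δ7-dafachronic acid high control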
# ssDAF12 agonist = activators of S. stercoralis DAF-12 nuclear receptor; HEK293 ssDAF-12/GRIP1 lit1-tk-luc reporter, luminescence; % of 3 µM dafachronic acid response; activation, % at 6.8 µM; hit rate 1% among 370,000; AID 652126;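 active = activation above the mean over all tested compounds plus 3 SD, cut at about 0.9% in these data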;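 also: 0% = DMSO-only wells and 100% = 3 µM delta7-dafachronic acid wells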
# AHR act = human AHR activation. P35869. AHR-responsive luciferase reporter cells, luminescence. activation, % at 5 µM. hit rate 2.5% among 320,000. AID 2796; in the data active = activation above about 47%;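 also: 0% = vehicle wells and 100% = reference agonist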
# DAX1 inh-2 = blocks DAX1 repression of SF-1 activated StAR promoter; HEK293T StAR-luciferase reporter, SF-1/DAX-1 repression relief; inhibition, % at 6.8 µM; hit rate 1.1% among 370,000; AID 652010;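 active = inhibition above the mean over all tested compounds plus 3 SD, cut at about 3.6% in these data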;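 also: 0% = DAX-1 cells with DMSO and 100% = cells lacking DAX-1 with DMSO; higher inhibition means more luminescence from relief of DAX-1 repression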
# DAX1 conf = confirmation of human DAX1 (NR0B1) inhibitors | shares compounds with DAX1 inh-2 | HEK293T StAR-promoter luciferase reporter, SF-1/DAX-1 repression | inhibition, % at 6.8 µM | hit rate 87% among 2,400;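 active = inhibition above the average of every tested compound plus 3 SD, cut at about 3.8% in these data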;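 also: 0% = DAX-1 cells with DMSO and 100% = no DAX-1 control cells with DMSO; active compounds raise luminescence by relieving repression of the StAR reporter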
# SF1 mutant ctr = nonselective inhibitor or artifact in SF-1 mutant DAX1 counter-screen; shares compounds with DAX1 inh-2; HEK293 StAR-luciferase, SF-1 AF2 mutant, luminescence; hit rate 78% among 2,400; inhibition, % at 6.8 µM; AID 652136;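 active = inhibition above the mean of all tested compounds plus 3 SD, cut at about 3% in these data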;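 also: 0% = DAX-1 transfected cells with DMSO and 100% = cells without DAX-1 with DMSO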
# LXR ag = LXR-beta agonism as hcDAF-12 counter-screen; shares compounds with hcDAF-12 act; HEK293 Gal4-LXR tk-luc reporter, luminescence, 24 h; normalized: DMSO 0%, positive control 100%; activation, % at 6.8 µM; 3,400 tested, under 10 active;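 active = mean percent activation of the reporter above a cutoff set as the average over tested compounds plus their standard deviation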
# Target sequence (P55055 whole entry, looked up, the tested form may be a part): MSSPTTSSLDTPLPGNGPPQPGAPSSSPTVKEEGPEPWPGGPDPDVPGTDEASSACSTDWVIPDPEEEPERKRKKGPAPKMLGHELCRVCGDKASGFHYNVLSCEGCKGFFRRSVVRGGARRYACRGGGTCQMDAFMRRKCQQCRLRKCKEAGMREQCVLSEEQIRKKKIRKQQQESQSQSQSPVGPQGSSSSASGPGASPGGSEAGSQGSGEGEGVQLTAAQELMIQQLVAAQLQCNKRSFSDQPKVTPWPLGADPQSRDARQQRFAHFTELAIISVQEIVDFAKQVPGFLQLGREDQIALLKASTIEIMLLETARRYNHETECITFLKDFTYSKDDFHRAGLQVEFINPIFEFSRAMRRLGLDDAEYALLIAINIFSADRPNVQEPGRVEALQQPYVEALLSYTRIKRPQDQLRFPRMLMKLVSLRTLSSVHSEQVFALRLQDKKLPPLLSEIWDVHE
# hcDAF12 ag = confirmation of H. contortus DAF-12 agonists; activation, % at 6.8 µM; shares compounds with hcDAF-12 act; hit rate 61% among 3,400; HEK293 hcDAF-12 lit1-tk-luc reporter, luminescence; % of Δ7-dafachronic acid response;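 active = mean activation across triplicate tests above the threshold derived from the earlier primary screen, cut at about 5.5% in these data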;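 also: 0% = DMSO only wells and 100% = 3 µM Δ7-dafachronic acid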
# hgDAF12 ag = hgDAF-12 agonism, confirmation assay | shares compounds with hgDAF-12 ag | HEK293 GAL4-hgDAF12 luciferase reporter, agonist mode; percent of butyrate response | activation, % at 6.8 µM | hit rate 80% among 3,300 | AID 743050;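 active = mean activation over triplicate wells above the hit cutoff derived from the earlier primary screen, cut at about 11% in these data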;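 also: 0% = DMSO low control and 100% = 2 mM sodium butyrate high control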
# LXR ag 2 = LXR-beta agonism as DAF-12 counter-screen | AID 743051 | shares compounds with hgDAF-12 ag | 3,300 tested, under 10 active | HEK293 Gal4-LXR luciferase reporter, 24 h | activation, % at 6.8 µM;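 active = mean activation of the triplicate above a set limit carried over from the primary screen, none filed active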
# Starred values were filed as active, the others as inactive; nt = no result given. A selection: hits, their analogues and other compounds. The true share with any hit is near 5.7%.
SMILES,hgDAF-12 ag,DAX1 inh-1,hcDAF-12 act,ssDAF12 agonist,AHR act,DAX1 inh-2,DAX1 conf,SF1 mutant ctr,hgDAF12 ag,LXR ag 2,others
CCC1(c2ccc(F)cc2)NC(=O)N(CC(=O)NC2CCCCCC2)C1=O (stereo not drawn),0,0,0,-1,1,1,nt,nt,nt,nt,
Cn1ccc(C(=O)Nc2ccc(Br)cc2Br)n1,20*,3,7.7*,1,2,4.9*,11*,6.6*,13*,1,LXR ag=1;hcDAF12 ag=3
Cc1cc(O)c(-c2cc(C(=O)Nc3cccnc3)[nH]n2)cc1C,20*,3,6.3*,1,7,4.8*,16*,7.0*,16*,1,
CC(=O)CCSc1ncnc2sc(-c3ccccc3)cc12,16*,2,4,1.2*,4,13*,16*,7.9*,13*,1,
O=S1(=O)C=CC(c2ccccc2)C1 (stereo not drawn),0,1,-1,-1,0,0,nt,nt,nt,nt,
COc1ccc(/C=N/NC(=S)Nc2cccc(C(=O)O)c2)cc1,5,-4,1,0,-3,1,nt,nt,nt,nt,
Cc1ccc(C(C)C)c(OC/C(O)=C(\C#N)c2nc3ccccc3[nH]2)c1,2,2,-1,-1,18,-1,nt,nt,nt,nt,
COCCCNc1ccn2nc(-c3cccc(OCc4ccccc4)c3)cc2n1,1,nt,-2,-2,nt,-2,nt,nt,nt,nt,
O=C(Nc1nc2ccccc2[nH]1)NC1CCCCC1,16*,0,5.8*,1,0,16*,18*,9.7*,21*,1,
O=C(Nc1nc2ccccc2[nH]1)c1cccs1,14*,1,4,0,45,6.6*,4.6*,4.6*,13*,1,
CCc1nc2ccc(C(=O)NCCN3CCOCC3)cn2c1N(CC)CCOC,2,nt,-1,-1,nt,0,nt,nt,nt,nt,
Cc1cc(C)n2nc(SCC(=O)N(CCC#N)c3ccc(F)cc3)nc2n1,9,0,1,-1,1,3,nt,nt,nt,nt,
Cc1ccc(NC(=O)c2ccccn2)c(Br)c1,19*,6.4*,9.9*,3.1*,-4,8.5*,15*,12*,18*,1,LXR ag=1;hcDAF12 ag=7.9*
C(=N\Nc1nc2ccccc2s1)/c1cccs1,16*,3,20*,3.3*,76*,7.0*,18*,12*,24*,1,LXR ag=2;hcDAF12 ag=17*
Cc1ccc(NC(=S)NC(=O)C2CCCCC2)c(Br)c1,18*,3,6.3*,0,1,9.8*,7.8*,7.2*,15*,1,
CC(=O)c1cccc(NC(=O)C(C)OC(=O)C2=NNC(=O)CC2)c1 (stereo not drawn),1,0,2,-2,1,0,nt,nt,nt,nt,
Cc1ccc(C(=O)Nc2nc3ccccc3[nH]2)cc1,-4,-5,1,-1,33,0,nt,nt,nt,nt,
C/C(=N\NC(=O)c1ccccc1F)c1cccc(NC(=O)c2ccc(C)cc2)c1,13*,0,1,-1,4,5.0*,0,1,7,0,
O=C(Nc1cnn(C23CC4CC(CC(C4)C2)C3)c1)c1cnn2cccnc12,14*,0,4,1.2*,0,5.8*,10*,5.9*,15*,1,
C[C@@]12C[C@@H]3C(=O)N(Cc4ccccc4)CC(=O)N3[C@@H]1N(S(=O)(=O)c1ccccc1)c1ccccc12,-1,nt,-3,-1,nt,0,nt,nt,nt,nt,
COc1ccc2nc(C(c3ccc(C)cc3)n3c(-c4ccccc4Br)nc4ccccc43)[nH]c2c1 (stereo not drawn),14*,nt,3,1,nt,5.8*,8.5*,5.5*,17*,1,
O=C(Nc1nc2ccccc2s1)NC1CCCCC1,18*,7.1*,6.1*,0,4,6.1*,10*,6.0*,19*,1,
O=C(N=c1nc2ccccn2s1)c1ccccc1,22*,3,11*,1.1*,20,5.2*,11*,3,8,1,LXR ag=2;hcDAF12 ag=13*
CCOc1ccccc1NC(=O)COC(=O)C1CCC(=O)N1 (stereo not drawn),-3,1,0,-1,0,0,nt,nt,nt,nt,
COc1ccc(/C=N/NC(=S)Nc2ccccc2)cc1,26*,1,3,-1,44,7.7*,10*,5.8*,15*,1,
SMILES,hgDAF-12 ag,DAX1 inh-1,hcDAF-12 act,ssDAF12 agonist,AHR act,DAX1 inh-2,DAX1 conf,SF1 mutant ctr,hgDAF12 ag,LXR ag 2,others
CC(=O)c1cc2c(cc1NC(=O)c1ccc(Cl)cc1)OCCO2,1,0,3,0,17,0,nt,nt,nt,nt,
NC(=O)COc1c(-c2ccc(Br)o2)oc2ccccc2c1=O,nt,-1,nt,nt,22,nt,nt,nt,nt,nt,
Cc1ccc(C(=O)NC(C)c2nnc(SCC(=O)NC3CCCC3)n2C)cc1 (stereo not drawn),-2,1,0,-1,nt,-1,nt,nt,nt,nt,
O/C(=C\c1ccc2ccccc2n1)c1ccc(O)cc1O,24*,0,8.9*,1.4*,41,5.3*,16*,7.1*,22*,1,LXR ag=2;hcDAF12 ag=10*
Cc1nn(-c2ccccc2)c(Cl)c1/C=N/Nc1ccc(Cl)c(C(=O)O)c1,24*,-5,9.9*,1.2*,-6,7.5*,16*,7.9*,27*,2,LXR ag=2;hcDAF12 ag=11*
CC(C)(C)n1c(O)c2ccc(C(=O)N=NC(=O)c3ccccc3)cc2c1O,1,0,0,0,11,-2,nt,nt,nt,nt,
COc1cc([N+](=O)[O-])ccc1NC(=S)NNC(=O)c1ccc2c(c1)OCO2,2,0,1,-1,39,0,nt,nt,nt,nt,
O=C(N/N=C/C(Br)=C/c1ccccc1)C(O)c1ccccc1 (stereo not drawn),-1,0,-1,-1,8,0,nt,nt,nt,nt,
O=C(Nc1ccc(Cl)cc1Cl)c1ccc2c(c1)OCCO2,14*,-1,7.5*,1,1,8.7*,17*,6.7*,17*,1,LXR ag=2;hcDAF12 ag=6.3*
